# BoNT A protease: BoNT/A light chain protease inhibitors, primary screen, biochemical, flow cytometry, MLPCN library; multiplex microsphere protease substrate cleavage; inhibition, % at 10 µM; Botulinum neurotoxin type A light chain protease (Clostridium botulinum A str. ATCC 3502); 360,000 tested, 0.17% active; further: plate controls were buffer without enzyme for full effect and enzyme alone for no effect
# Bead autofluor: flagged as autofluorescent in microsphere protease counterscreen; compound autofluorescence counterscreen, microsphere flow cytometry; active compounds read high; fluorescence intensity (concentration not given with the values); 360,000 tested, 3.1% active; in the data active means fluorescence intensity above about 16000; inconclusive means no clear call, values can overlap the other calls
# BoNT-F LC inh: BoNT/F light chain protease inhibitors, primary screen, biochemical, flow cytometry, MLPCN library. Botulinum neurotoxin type F light chain protease (Clostridium botulinum). Multiplex microsphere protease cleavage assay. inhibition, % at 10 µM. 360,000 tested, 0.22% active. AID 588497, 2011; in the data active means inhibition above about 35%, passing the limit was not always enough; inconclusive means no clear call, values can overlap the other calls; further: plate controls were buffer without enzyme for full effect and enzyme alone for no effect
# Anthrax LF prot: Bacillus anthracis LF protease inhibitors, primary screen, biochemical, multiplex microsphere, MLPCN library; multiplex microsphere protease cleavage assay; inhibition, % at 10 µM; 360,000 tested, 0.12% active; further: plate controls were buffer without enzyme for full effect and enzyme alone for no effect
# Target sequence (P15917 whole entry, looked up): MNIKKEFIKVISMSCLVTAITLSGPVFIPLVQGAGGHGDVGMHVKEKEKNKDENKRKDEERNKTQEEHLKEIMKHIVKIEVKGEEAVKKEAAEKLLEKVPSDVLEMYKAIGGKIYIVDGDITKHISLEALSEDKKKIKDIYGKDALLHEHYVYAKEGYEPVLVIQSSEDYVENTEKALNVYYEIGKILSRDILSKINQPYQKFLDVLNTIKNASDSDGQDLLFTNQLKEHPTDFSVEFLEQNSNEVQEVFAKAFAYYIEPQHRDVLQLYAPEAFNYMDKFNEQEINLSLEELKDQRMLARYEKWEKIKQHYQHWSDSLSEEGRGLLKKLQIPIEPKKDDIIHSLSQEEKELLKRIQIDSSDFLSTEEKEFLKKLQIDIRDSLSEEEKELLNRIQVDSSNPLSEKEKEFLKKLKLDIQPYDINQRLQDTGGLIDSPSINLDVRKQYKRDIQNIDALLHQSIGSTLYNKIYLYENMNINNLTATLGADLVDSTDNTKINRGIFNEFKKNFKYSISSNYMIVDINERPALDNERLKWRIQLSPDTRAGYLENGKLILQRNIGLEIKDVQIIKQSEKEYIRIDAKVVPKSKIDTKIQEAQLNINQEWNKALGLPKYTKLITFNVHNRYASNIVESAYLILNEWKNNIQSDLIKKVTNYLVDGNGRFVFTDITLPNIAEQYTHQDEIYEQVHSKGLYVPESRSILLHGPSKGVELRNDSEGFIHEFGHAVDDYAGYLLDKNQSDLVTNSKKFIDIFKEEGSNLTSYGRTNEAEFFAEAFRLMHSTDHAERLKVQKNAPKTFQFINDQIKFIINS
# * marks the source's active call; other numbers are inactive results; ? = inconclusive. Only some compounds are listed: those with a hit (about 3.5% of all), similar ones and a draw of the others. Unless noted, no stated cut-off is given here; in the data, active means inhibition above about 30%; inconclusive means no clear call, values can overlap the other calls; inactive means below that.
SMILES,BoNT A protease,Bead autofluor,BoNT-F LC inh,Anthrax LF prot
CCCCn1c(N)c(N(CCOC)C(=O)C(C)N2C(=O)c3ccccc3C2=O)c(=O)[nH]c1=O (stereo not drawn),0,6812,2,2
O=C(CCc1ccccc1)c1ccc2c(c1)OCCCO2,?,19780*,4,-1
CCOC(=O)[C@@H]1[C@H]2COc3cc(OC)ccc3[C@H]2N2C(=O)N(c3ccc(C(F)(F)F)cc3)C(=O)[C@]12C,0,2912,-4,-2
COc1ccc(CN2CCN(c3ccccc3)CC2)c(C)c1C,?,23743*,-6,-1
CCOc1ccc(S(=O)(=O)N/N=C2/CC(c3ccccc3)Oc3ccccc32)cc1 (stereo not drawn),8,19045*,12,-6
CCOc1cc2[nH]c(=S)n(CCOC)c(=O)c2cc1OCC,-1,22228*,-2,-4
O=C(O)/C(=C\c1ccco1)NC(=O)c1cccc2ccccc12,8,20299*,10,-1
Cc1ccc(S(=O)(=O)Nc2cc(-c3nn(C)c(=O)c4ccccc34)ccc2N2CCOCC2)cc1,?,22492*,4,-4
O=C(O/N=C1/CCSc2ccccc21)c1ccc(F)cc1,?,24780*,-6,-3
Cc1ccc[n+](CC(=O)c2ccc(Br)cc2)c1C,-3,?,?,4
CCOCCCN(C(=O)Nc1ccc(CC)cc1)C1CCN(C(C)=O)CC1,1,8055,4,2
O=C(c1ccccc1)c1cc2ccc(O)cc2oc1=O,0,20651*,-3,-2
CCCn1c(SCC(=O)Nc2nc3c(s2)CCCC3)nc2c1c(=O)n(C)c(=O)n2C,-1,23637*,-2,0
Cc1c(NC(C)c2ccccc2O)c(=O)n(-c2ccccc2)n1C (stereo not drawn),-1,24008*,-1,-2
CCn1c(C(=O)NCCCN2CCc3ccccc3C2)cc2sccc21,-1,24380*,-3,-2
CN1CCN(C2=C(Cl)C(=O)c3ccccc3C2=O)CC1,0,3199,-43,-30
CN1C(=O)CC(NNC(=O)c2ccccc2)C1=O (stereo not drawn),0,3433,-8,-4
FC(F)(F)c1cc(Oc2ccc(Cl)cc2)nc(-c2ccccn2)n1,-3,23289*,-8,-2
CC(C)(O)C#Cc1ccc(CNC[C@H]2O[C@@H](n3cnc4c(N)ncnc43)[C@H](O)[C@@H]2O)s1,0,4088,-6,0
C/C(=C/c1ccccc1)C(=O)N1CCC(C)CC1,3,3807,-12,-4
CCN(CC)CCn1c(NCc2nc3ccccc3n2Cc2ccccc2)nc2ccccc21,0,12497,-19,-5
O=c1[nH]ncc(N/N=C/c2ccccc2)c1Cl,1,15870,1,2
CCN1C(=O)/C(=C/N(C)C)c2ccccc21,0,16312*,-5,2
Cc1ccccc1NC(=O)CCN1C(=O)CSC1=O,1,3618,-2,-1
COc1cc(-c2[nH]nc3c2C(c2ccoc2)C(C#N)=C(N)O3)cc(OC)c1OC (stereo not drawn),0,2760,-11,-5
SMILES,BoNT A protease,Bead autofluor,BoNT-F LC inh,Anthrax LF prot
COc1ccc(C(CNC(=O)c2ccc(S(=O)(=O)Nc3ccccc3OC)cc2)N2CCCC2)cc1 (stereo not drawn),-4,19637*,-1,-2
Cn1ccnc1SCc1ccc([N+](=O)[O-])cc1,?,19757*,7,2
CC1(C)CC(=O)C2=C(C1)N(c1cccc(Cl)c1)C(=O)NC2(C(F)(F)F)C(F)(F)F,1,10375,2,0
CCCn1ccnc1SCC(=O)Nc1c(C)n(C)n(-c2ccccc2)c1=O,-1,4233,0,2
O=C(c1ccc(Br)cc1)c1sc(N2CCOCC2)nc1-c1ccccc1,24,4446,8,12
CCCOc1ccc(N2C(=O)CC(N3CCN(c4nc5ccccc5s4)CC3)C2=O)cc1 (stereo not drawn),0,4860,-11,1
CSc1nc2ccccc2n1C(=O)Oc1ccccc1,2,20058*,6,1
CCOc1ccc(C(=O)NCCc2cnc[nH]2)cc1,1,3918,50*,8
Cc1ccccc1NC(=O)Cc1nc(COC(=O)CCNS(=O)(=O)c2ccccc2)cs1,-6,?,-6,0
Cc1ccccc1NC(=O)c1ccc(F)c(S(=O)(=O)N2CCN(c3ccccn3)CC2)c1,-4,23271*,-4,-3
O=C(O)CCN1C(=O)/C(=C\c2ccncc2)SC1=S,-1,4216,-2,4
COc1ccc(CCNC(=O)Cn2cnc3c(cnn3-c3ccccc3Cl)c2=O)cc1OC,3,21068*,4,-1
COc1ccc(C2C(C(C)=O)=C(O)C(=O)N2c2cccnc2)c(OC)c1 (stereo not drawn),-1,16553*,-2,-4
CCOc1ccc(NC(=O)N2CCC(c3ccc(C)cc3)C2)cc1 (stereo not drawn),-1,22970*,1,-4
Cn1c(CNC(=O)c2ccco2)nnc1SCC(=O)Nc1ccc(Cl)cc1,-7,6697,?,0
CCOc1ccccc1Nc1nc(N)nc(CSc2nncn2C)n1,0,23051*,1,-5
C=CCNC(=O)c1cc2cc(Cl)ccc2nc1N,1,5363,-2,3
Cc1noc(C)c1S(=O)(=O)NC(=O)C1(C)CCN1C(=O)CC(c1ccccc1)c1ccccc1 (stereo not drawn),-1,3810,-5,-3
CCOc1cc(NC(=S)Nc2ccccc2)c(OCC)cc1NC(=O)c1ccc(OC)cc1,6,18966*,9,-12
Cc1ccccc1NC(=O)CSc1nc(N2CCCCC2)nc(N2CCCCC2)n1,?,22832*,-4,-3
COC(=O)c1ccc(NS(=O)(=O)c2ccc(OC)cc2)cc1,?,22817*,0,-1
COc1cc(NC(=O)C[n+]2ccc(C(=O)c3ccccc3)cc2)cc(OC)c1,0,4082,-6,-10
COc1cnn(C(C)(C)C)c(=O)c1Cl,?,19156*,6,-7
O=C(CSCc1cc(=O)n2ccsc2n1)Nc1ccccc1,-2,5414,-3,1
Cc1ccccc1C(=O)Nc1ccnn1C1CCN(Cc2cnn(C)c2)CC1,0,5632,4,3
SMILES,BoNT A protease,Bead autofluor,BoNT-F LC inh,Anthrax LF prot
O=C(CSc1nnc(NC2CCCCC2)s1)Nc1ccc(N2CCOCC2)cc1,1,22057*,2,1
CCOC(=O)[C@]12CCCC=C1N(Cc1ccco1)C(=O)[C@H](CC(=O)N1CCSCC1)C2,0,5825,-5,-5
CC1(C)CC(NS(=O)(=O)c2ccc(S(=O)(=O)N3CCOCC3)cc2)CCO1 (stereo not drawn),-1,19550*,-1,-5
COC(=O)c1cc(S(=O)(=O)NC2CCC(C)CC2)cn1C (stereo not drawn),-1,5309,2,-1
O=C(Cn1nc(-c2ccccc2)ccc1=O)NCC1CCCO1 (stereo not drawn),-4,23626*,-5,-3
Cc1ccccc1-c1noc(C23CC4CC(CC(C4)C2)C3)n1,-2,21714*,-6,-6
O=C(O)c1ccc(NS(=O)(=O)c2ccc(Cl)cc2)cc1,-1,21092*,-2,-5
CCC(C)[C@H](NC(=O)NCc1ccccn1)C(=O)OC (stereo partly drawn),0,16131*,0,-7
CCOC(=O)[C@]12CCC=C1N(Cc1ccco1)C(=O)[C@H](CC(=O)NCCc1ccccc1OC)C2,0,6199,6,-8

# Screens: PubChem BioAssay, NMMLSC
